These results are taken from PubChem BioAssay (EPA / NIEHS).

Test [1] can be described thus: ACEA_ER_80hr: ACEA Biosciences xCELLigence Real-Time Cell Analysis on Estrogen Receptor Agonism for Proliferation (AID 2282667; active = hit-call score of the fitted dose curve at least 0.9, where 1 is the maximum). As to conditions: T47D proliferation, impedance (xCELLigence), 80 h. In short, it runs like this:
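Real-time electrical impedance tracked growth of the human breast line T47D, with the 80 h post-dosing value used. Dosing spanned eight 1:4 steps down from a 100 uM final top concentration, run in duplicate.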

Test [2] in a line: APR_HepG2_CellCycleArrest_24hr: Apredica 24-hour HepG2 Assay for Cell Cycle Arrest (AID 2282905).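 Note: cell cycle arrest scored as ratio of 2N to 4N nuclear DNA content.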 As to conditions: imaging, actives raise or lower the signal. In a few lines: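 Cell cycle arrest is scored from nuclear DNA content measured by high-content imaging of Hoechst 33342-stained HepG2 cells following 24-hour treatment at ten concentrations up to 200 uM, with DMSO as baseline.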

A short description of test [3]: APR_HepG2_NuclearSize_24hr: Apredica 24-hour HepG2 Assay for Nuclear Size (AID 2282907). As to conditions: high-content imaging, actives raise or lower the signal. In a few lines:
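Compounds in DMSO (final 0.5%) were added to human HepG2 hepatoma cells at ten concentrations up to 200 uM for 24 hr. Fixed nuclei were stained with Hoechst 33342, and nuclear diameter was quantified from automated images.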

Test [4] can be described thus: APR_HepG2_CellLoss_24hr: Apredica 24-hour HepG2 Assay for Cell Loss (AID 2282908).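 For AC50: fit in both directions so a hit may be cell loss or gain.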 As to conditions: high-content imaging. In a few lines: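 Cell number is quantified by fluorescence imaging of Hoechst 33342-stained nuclei following dosing at 0.39–200 uM in 0.5% DMSO. Curves are fitted in both directions from the DMSO baseline.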
Test [5] is described as follows: APR_HepG2_MitoticArrest_24hr: Apredica 24-hour HepG2 Assay for Mitotic Arrest (AID 2282910). The conditions noted are these: high-content imaging, actives raise or lower the signal. In a few lines:
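Compounds are dosed onto HepG2 cells across ten concentrations up to 200 uM for 24 hr. Cells are then fixed in 3.7% formaldehyde, permeabilised, and labelled for phospho-histone H3 and nuclei; images are scored by cell cycle analysis and fitted bidirectionally relative to DMSO.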

A short description of test [6]: APR_HepG2_MitoMembPot_24hr: Apredica 24-hour HepG2 Assay for Mitochondrial Membrane Potential (AID 2282911). As to conditions: imaging, actives raise or lower the signal. In short, it runs like this: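 Cells are dosed for 24 hr across 0.39 to 200 uM with solvent held at 0.5% DMSO. They are then stained with 250 nM MitoTracker Red CMXRos for 30 min, fixed in 3.7% formaldehyde and imaged.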

The nature of test [7]: APR_HepG2_MitoMass_24hr: Apredica 24-hour HepG2 Assay for Mitochondrial Mass (AID 2282912). The conditions noted are these: high-content imaging, actives raise or lower the signal. In a few lines:
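The liver line HepG2 was dosed in duplicate across a 0.39–200 uM series, with final DMSO held at 0.5% v/v, and harvested at 24 hr. High-content imaging measured mitochondrial dye staining.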

A short description of test [8]: APR_HepG2_p53Act_24hr: Apredica 24-hour HepG2 Assay for p53 Activation (AID 2282913).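 Note: p53 protein immunofluorescence averaged per cell in HepG2 with Hoechst nuclei.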 The conditions noted are these: high-content imaging, actives raise or lower the signal. In short, it runs like this:
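Human HepG2 liver cells; 24 hr cpd treatment, 0.39–200 uM, 0.5% DMSO final. Fixed in 3.7% formaldehyde, permeabilized with 0.5% Triton X-100, stained with anti-p53/Cy5 plus Hoechst 33342. Six images per well at 20x; gain or loss vs DMSO.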

The nature of test [9]: APR_HepG2_CellCycleArrest_72hr: Apredica 72-hour HepG2 Assay for Cell Cycle Arrest (AID 2282914). As to conditions: high-content imaging, actives raise or lower the signal. In short, it runs like this: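 Read-out is Hoechst-stained nuclear DNA content measured by automated fluorescence imaging (20x, six images per well), fitted in both directions relative to DMSO. Human HepG2 liver cells received 0.39–200 uM compound for 72 hr at 0.5% v/v DMSO.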

Test [10] can be described thus: APR_HepG2_CellLoss_72hr: Apredica 72-hour HepG2 Assay for Cell Loss (AID 2282915). The conditions noted are these: high-content imaging. In short, it runs like this: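 Cell number comes from Hoechst 33342-labelled nuclei, imaged at 20x after 3.7% formaldehyde fixation. Dosing was 0.39–200 uM, ten concentrations in duplicate, 0.5% DMSO final, for 72 h. Bidirectional fit relative to DMSO baseline.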

Test [11] in a line: APR_HepG2_P-H2AX_72hr: Apredica 72-hour HepG2 Assay for H2AX Phosphorylation (AID 2282916).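 Note: phospho-histone H2A.x immunostain intensity per cell marking DNA damage.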 As to conditions: imaging, actives raise or lower the signal. In short, it runs like this:
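Following 72 hr treatment with 0.39–200 uM compound, HepG2 cells were formaldehyde-fixed, permeabilized and stained for phospho-H2A.x; signal was measured by high-content imaging and fitted bidirectionally against DMSO controls.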

The nature of test [12]: APR_HepG2_MitoMembPot_72hr: Apredica 72-hour HepG2 Assay for Mitochondrial Membrane Potential (AID 2282917). As to conditions: imaging, actives raise or lower the signal. In short, it runs like this: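 Membrane potential read by MitoTracker Red CMXRos (250 nM, 30 min, pre-fixation) fluorescence imaging of HepG2 after 72 hr exposure. Ten concentrations, 0.39–200 uM, duplicate wells, 0.5% DMSO; fitted in both directions against DMSO baseline.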

A short description of test [13]: APR_HepG2_MitoticArrest_72hr: Apredica 72-hour HepG2 Assay for Mitotic Arrest (AID 2282918). The conditions noted are these: high-content imaging, actives raise or lower the signal. In short, it runs like this:
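Read-out is phospho-histone H3 immunofluorescence with Hoechst nuclear segmentation, imaged at 20x. Human HepG2 liver cells received ten concentrations (0.39–200 uM, final DMSO 0.5% v/v) for 72 hr before fixation. Gain or loss of signal was fitted relative to DMSO.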

A short description of test [14]: APR_HepG2_MicrotubuleCSK_72hr: Apredica 72-hour HepG2 Assay for Microtubule CSK Stabilty (AID 2282919). The conditions noted are these: HepG2 microtubule cytoskeleton, high-content imaging, actives raise or lower the signal. In a few lines: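 Read-out is tubulin fluorescence intensity from high-content imaging of HepG2 cells, with nuclei identified by Hoechst 33342. Treatment lasts 72 h at 0.39–200 uM, and curves are fitted bidirectionally against the DMSO negative control.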

The nature of test [15]: APR_HepG2_P-H2AX_24hr: Apredica 24-hour HepG2 Assay for H2AX Phosphorylation (AID 2282920). The conditions noted are these: high-content imaging, actives raise or lower the signal. In a few lines: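 HepG2, 24 hr, cpd 0.39–200 uM (10 conc, duplicate), DMSO 0.5% v/v final. Fix 3.7% formaldehyde, Triton X-100 permeabilize, anti-phospho-H2A.x 1:200 + Hoechst 2 ug/mL. Imaged, bidirectional fit vs DMSO.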

Test [16] in a line: APR_HepG2_StressKinase_72hr: Apredica 72-hour HepG2 Assay for Stress Kinase (AID 2282921). The conditions noted are these: HepG2 stress kinase (phospho-c-Jun) imaging, actives raise or lower the signal. In a few lines:
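Fluorescence intensity of Cy3-tagged anti-phospho-c-Jun antibody, quantified per cell from Hoechst-defined nuclei across six images per well, served as the read-out following 72 h exposure (0.39–200 uM, 0.5% v/v DMSO).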

Test [17] is described as follows: APR_HepG2_StressKinase_24hr: Apredica 24-hour HepG2 Assay for Stress Kinase (AID 2282922). As to conditions: HepG2 stress kinase (phospho-c-Jun) imaging, actives raise or lower the signal. In a few lines:
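HepG2, 24 hr dosing, 0.39–200 uM in duplicate, 0.5% DMSO; formaldehyde fix (3.7%), 0.5% Triton X-100; anti-phospho-c-Jun + Cy3 secondary, Hoechst counterstain; ArrayScan imaging; bidirectional curve fit vs DMSO baseline.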

Test [18] can be described thus: APR_HepG2_p53Act_72hr: Apredica 72-hour HepG2 Assay for p53 Activation (AID 2282923).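 Note: average cellular p53 protein immunofluorescence intensity in HepG2 cells.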 As to conditions: high-content imaging, actives raise or lower the signal. In a few lines:
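HepG2 monolayers receive test compounds in duplicate at ten concentrations (0.39 through 200 uM) for 72 hr. They are then formaldehyde-fixed, antibody-labelled for p53, Hoechst-stained and imaged, with activity fitted bidirectionally versus DMSO.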

A short description of test [19]: APR_HepG2_MitoMass_72hr: Apredica 72-hour HepG2 Assay for Mitochondrial Mass (AID 2282924).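 Note: MitoTracker Red CMXRos stain intensity per cell imaged as mitochondrial mass.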 As to conditions: high-content imaging, actives raise or lower the signal. In a few lines: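 HepG2, 72 hr cmpd, 10 conc 0.39–200 uM in dup, DMSO 0.5% v/v. MitoTracker Red CMXRos 250 nM 30 min pre-fix; formaldehyde 3.7% fix 30 min RT. HCS imaging, gain/loss fit vs DMSO.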

Each structure is given as a SMILES string. Values joined by “and” are separate entries in the source; they are usually repeats but may differ in a detail not shown here. Identical values can stand only once. Records with an inconclusive call do not appear. Active and inactive are the calls of the source. Rule for the calls, unless noted: active = hit-call score of the fitted dose curve at least 0.9, where 1 is the maximum; inactive = score below 0.9.

For `CN1CCN(c2ccccc2/C=C2\SCCN(c3ccc(Cl)c(Cl)c3)C2=O)CC1`, the outcome in test [1], in [2], in test [7], in [9], in test [11] and in [12] was inactive. Moreover, the compound was classed as inactive in test [17] and in test [18]. For the same compound, the AC50 was 11.2 µM (active) in test [3]; 24 µM (active) in test [4]; 7.46 µM (active) in [5]; 53.6 µM (active) in [6]; 23.5 µM (active) in test [8]; 12.4 µM (active) in test [10]. In addition, the AC50 in [13] is 4.25 µM (active); in test [14], 23.5 µM (active); in test [15], 32.7 µM (active); in test [16] it was 19.4 µM (active); in test [19], 109 µM (active).
In the case of `OCCC(F)(F)C(F)(F)C(F)(F)C(F)(F)C(F)(F)C(F)(F)C(F)(F)C(F)(F)F`, the outcome in [1], in [6], in test [12], in test [14] and in [16] was inactive. Also, the AC50 was 17.6 µM (active) in test [2]; 75 µM (active) in test [3]; 27.8 µM (active) in test [4]; 24.1 µM (active) in test [5]; 29.9 µM (active) in [7]; 25.1 µM (active) in test [8]. Besides, the concentration at half-maximal activity (AC50) in test [9] was 14.7 µM (active); in [10], 34.8 µM (active); in test [11] it was 29.7 µM (active); in test [13], 21.8 µM (active); in [15] it was 26.8 µM (active); in [18] it was 29.5 µM (active). Also, the half-maximal activity concentration (AC50) in test [19] is 102 µM (active).
Take `COc1cc(CCC(=O)CC(=O)CCc2ccc(O)c(OC)c2)ccc1O`: the compound was classed as inactive in test [1], in test [2], in [3], in test [4], in test [5] and in test [6]. The compound was called inactive in [7], in test [8], in test [9], in test [10], in test [12] and in [14]. Besides, the call in test [15], in test [16] and in [19] was inactive. Besides, the AC50 in [11] was 96.6 µM (active); in test [13] it was 166 µM (active); in test [18] it was 145 µM (active).
For `ClC1=C(Cl)C(Cl)(Cl)C(Cl)=C1Cl`, the call in test [1], in test [2], in [3], in test [4], in test [5] and in test [6] was inactive. The result in test [7], in [8], in test [9], in test [10], in test [11] and in test [12] was inactive. Also, the call in test [13], in test [14], in test [15], in [16], in test [18] and in test [19] was inactive.
In the case of `CC(C)(C)CC(C)(C)c1ccc(O)c(-n2nc3ccccc3n2)c1`, the call in test [1], in test [3], in test [7], in test [12] and in test [16] was inactive. The half-maximal activity concentration (AC50) was 36.9 µM (active) in [2]; 57.1 µM (active) in test [4]; 48.9 µM (active) in test [5]; 50.6 µM (active) in test [6]; 62.6 µM (active) in test [8]; 26.2 µM (active) in test [9]. In addition, the concentration at half-maximal activity (AC50) in [10] is 65.5 µM (active); in [11], 61.7 µM (active); in test [13], 35.6 µM (active); in test [14] it was 47.9 µM (active); in test [15], 78.4 µM (active); in test [18] it was 19 µM (active). For the same compound, in test [19], the AC50 is 42.8 µM (active).
Take `C#C[C@]1(O)CC[C@H]2[C@@H]3CCC4=CC(=O)CC[C@@H]4[C@H]3CC[C@@]21C`: the AC50 in test [1] is 3.95 nM (active) and 5.39 nM (active) and 91.8 nM (active). Besides, the compound was classed as inactive in test [2], in test [3], in test [4], in test [5], in test [6] and in test [7]. In addition, the compound was called inactive in [8], in [9], in [10], in test [11], in test [12] and in test [13]. Moreover, the call in [14], in [15], in test [16], in test [17], in test [18] and in [19] was inactive.
On to `CCCCCCCC(=O)O`, for which the result in test [1], in test [2], in [3], in test [4], in [5] and in test [7] was inactive. Moreover, the result in test [8], in [9], in test [10], in [11], in test [12] and in [13] was inactive. The compound was classed as inactive in test [14], in [15], in test [16], in [18] and in test [19]. Also, the AC50 in test [6] is 0.0327 µM (active).
For `Oc1cccc(O)c1`, the compound was classed as inactive in test [1], in [2], in test [3], in [4], in test [5] and in test [6]. The compound was classed as inactive in test [7], in test [8], in test [9], in test [10], in test [11] and in test [12]. Also, the outcome in test [13], in [14], in test [15], in test [16], in test [17] and in [18] was inactive. The call in test [19] was inactive.
